The list is not random: actives were taken first. Their share in the collection is about 10%.
p97 inhibitor – blocks human p97 ATPase activity. recombinant p97 ATPase, Kinase-Glo ATP luminescence, 3 h. inhibition, % at 8 µM. 0.42% of 220,000 active. P55072; in the data active = inhibition above about 15%;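 also: 0% = DMSO vehicle and 100% = wells lacking enzyme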
Target sequence (P55072 whole entry, looked up): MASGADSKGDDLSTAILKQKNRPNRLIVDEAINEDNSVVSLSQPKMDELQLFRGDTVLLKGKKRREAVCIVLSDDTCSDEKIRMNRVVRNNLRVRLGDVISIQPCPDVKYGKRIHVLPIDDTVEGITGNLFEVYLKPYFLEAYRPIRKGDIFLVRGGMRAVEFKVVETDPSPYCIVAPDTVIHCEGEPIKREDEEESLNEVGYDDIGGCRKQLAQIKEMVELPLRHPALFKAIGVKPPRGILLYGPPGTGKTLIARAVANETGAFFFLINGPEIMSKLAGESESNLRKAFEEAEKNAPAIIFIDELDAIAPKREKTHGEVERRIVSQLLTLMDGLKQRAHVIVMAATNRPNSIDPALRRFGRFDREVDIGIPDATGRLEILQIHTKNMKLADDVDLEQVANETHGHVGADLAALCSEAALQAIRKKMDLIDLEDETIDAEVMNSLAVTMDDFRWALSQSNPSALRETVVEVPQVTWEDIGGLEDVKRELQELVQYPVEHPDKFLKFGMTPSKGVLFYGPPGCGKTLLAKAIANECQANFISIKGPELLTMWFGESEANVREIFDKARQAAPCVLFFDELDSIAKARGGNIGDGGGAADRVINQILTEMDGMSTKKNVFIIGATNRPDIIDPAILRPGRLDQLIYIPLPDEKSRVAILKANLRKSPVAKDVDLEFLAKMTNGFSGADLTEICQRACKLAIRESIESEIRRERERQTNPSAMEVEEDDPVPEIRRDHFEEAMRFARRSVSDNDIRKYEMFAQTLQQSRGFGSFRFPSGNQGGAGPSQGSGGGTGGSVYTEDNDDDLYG
Insulin prom inh – TRM-6 insulin promoter activity inhibition; AID 1273; TRM-6 cells (human fetal islet line), insulin promoter-eGFP reporter, imaging; reporter expression induced with tamoxifen; inhibition, % at 2 µM; 0.9% of 130,000 active;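 active = inhibition above the mean plus 3 SD, with well images judged a real hit on visual review, cut at about 60% in these data, passing the limit was not always enough; inconclusive = inhibition over the cutoff but images rejected on review; inactive = inhibition not above the cutoff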
L major viab – inhibitors of Leishmania major promastigote growth; Leishmania major promastigotes, resazurin fluorescence viability; inhibition, % at 10 µM; 9% of 200,000 active; AID 1063; in the data active = inhibition above about 50%;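 also: promastigotes grown with compound for 44 hours at 28 °C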
ROMK mod – human ROMK K+ channel modulation, primary screen; P48048; 2% of 130,000 active; B-score at 10 µM; Tet-inducible ROMK, thallium flux fluorescence; actives lie on both sides;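 active = signal ratio slope over the read window, or its plate-corrected B-score, at least 3 SD from the plate mean, either direction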;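 also: B-score of the F/F0 ratio slope over 7 to 12 s after thallium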
HCT116 bCat-KO – beta-catenin-lacking colon tumor cell growth suppression | HCT116 beta-catenin knockout viability, CellTiter-Glo, 60 h; stronger effect = lower value | viability, % at 10 µM | 1.5% of 140,000 active;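 active = viability at or under a set limit, the compound median less 4 SD, cut at about 6% in these data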;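 also: 0% = Hyamine 1622 control at 20 µM and 100% = untreated cell control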
HCT116 PTEN-null – suppresses growth of cells with PTEN deletion; viability, % at 10 µM; 1.2% of 140,000 active; HCT116 PTEN-null viability, CellTiter-Glo, 60 h; stronger effect = lower value;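 active = viability at or below a set limit, 4 SD under the median of all tested compounds, cut at about 3.7% in these data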;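 also: PTEN knockout HCT116 line with beta catenin targeted HCT116 as companion control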
ROMK hit retest – human ROMK channel modulation, retest confirmation; AID 1917; 54% of 3,000 active; ROMK thallium flux, fluorescence ratio; stronger effect = lower value; shares compounds with ROMK mod; normalized thallium flux (F/F0 slope) at 10 µM;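 active = Flux at 10 µM at least 3 SD below or above vehicle control mean in one or both replicates; inconclusive = no clear call, values can overlap the other calls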
Numbers without * were called inactive; i = inactive; ? = inconclusive; · = no result given.

SMILES | p97 inhibitor | Insulin prom inh | L major viab | ROMK mod | HCT116 bCat-KO | HCT116 PTEN-null | ROMK hit retest
Cc1cc(C)c2cc(C(=O)Nc3ccccc3)[nH]c2c1 | 14 | · | · | · | · | · | 0.079
Cc1cc(/C=N/N2CCN(C)CC2)c(C)n1-c1ccc(Cl)cc1 | -2 | · | · | · | · | · | ·
Cc1ccc(-c2cc(C(=O)Nc3ccc(S(=O)(=O)Nc4ncccn4)cc3)[nH]n2)c(O)c1C | 3 | · | · | 0.22 | · | · | ·
COc1ccc(CCNC(=O)COC(=O)c2ccc(N3CCCC3=O)cc2)cc1OC | -1 | · | 0 | 0.52 | · | · | ·
CC(=O)Nc1ccc(NC(=O)c2ccccc2CCc2ccccc2)cc1 | -2 | · | -4 | 0.5 | · | · | ·
C=CCn1c(SCC(=O)N2CCc3ccccc3C2)nc2sc(CC)cc2c1=O | 3 | · | 9 | · | 56 | 55 | 0.082
O=S(=O)(Cc1ccccc1)Nc1ccc(S(=O)(=O)NCC2CCCO2)cc1 (centres undefined) | 1 | 0 | 9 | · | 88 | 93 | 0.084
CCOc1ccc(C(=O)c2cc([N+](=O)[O-])ccc2N2CCOCC2)cc1 | 0 | -358 | 0 | 6.7* | 16 | 16 | 0.086
COC(=O)c1ccccc1OCCN1CCCCCC1 | -1 | -76 | 5 | 0.54 | · | · | ·
COc1ccc(Oc2ccccc2C=O)cc1 | 0 | -16 | 25 | · | 12 | 12 | ?
CC1(c2ccc(OC(F)F)cc2)NC(=O)N(/N=C/c2c(O)ccc3ccccc23)C1=O (centres undefined) | 2 | -15 | 50 | · | 95 | 100 | ·
O=S(=O)(NC1CCN(Cc2ccccc2)CC1)c1ccc2ccccc2c1 | -1 | · | 89* | -3.5* | · | · | 0.064*
COC(=O)c1cc(C)ccc1OCc1ccc([N+](=O)[O-])cc1 | 3 | · | · | -13* | · | · | ?
OC(CNC1Cc2ccccc2C1)COc1ccc(Cl)cc1 (centres undefined) | 4 | · | · | -5.3* | · | · | 0.049*
Cc1nnc2n(Cc3ccccc3)c(=O)c3c4c(sc3n12)CN(Cc1ccccc1)CC4 | · | · | · | -0.12 | · | · | ·
COc1ccc([N+](=O)[O-])cc1NS(=O)(=O)c1ccc(Cl)c(C(=O)Nc2sc3c(c2C#N)CCCCC3)c1 | 2 | 25 | -18 | 0.24 | · | · | ·
Cc1cc(=O)oc2c(C(=O)/C=C\c3cccs3)c(O)ccc12 | 4 | -39 | 34 | -5.7* | 50 | 60 | 0.05*
Cc1cccc(C)c1N(CC(=O)NCc1ccc(F)cc1)C(=O)c1csnn1 | 0 | · | -5 | 0.32 | · | · | ·
O=C(c1nn(-c2ccccc2)c(=O)c2ccccc12)N1CCN(c2ncccn2)CC1 | 5 | · | -5 | 0.93 | · | · | ·
Cc1cc(C(=O)CSc2nc3ccccc3c(=O)n2C)c(C)n1CC1CCCO1 (centres undefined) | 0 | 44 | 2 | -8.5* | · | · | 0.06*
CC(CCc1ccccc1)NC(=O)/C=C/c1ccc(F)cc1 (centres undefined) | 3 | · | 0 | 2.1* | · | · | 0.075
O=C(CCn1c2c(c3ccccc31)CCCC2)NNC(=O)c1ccccc1C(=O)O | 7 | · | · | · | · | · | 0.079
Cc1ccccc1NS(=O)(=O)c1cc(S(C)(=O)=O)ccc1Cl | 7 | 13 | -4 | 0.027 | 88 | 101 | 0.081
Cc1ccc(C)c(-n2c3nc(=O)[nH]c(=O)c-3cc3cc([N+](=O)[O-])ccc32)c1 | 7 | 3 | 97* | · | 19 | 24 | 0.043*
N#Cc1nc(N2CCCC2)nc(N2CCCC2)n1 | -1 | -36 | 13 | -3.4* | 11 | 16 | 0.063*
SMILES | p97 inhibitor | Insulin prom inh | L major viab | ROMK mod | HCT116 bCat-KO | HCT116 PTEN-null | ROMK hit retest
O=C(CCN(NC(=O)c1ccccc1)C1=NS(=O)(=O)c2ccccc21)NC1CCCCC1 | 5 | -6 | 42 | 0.0039 | 93 | 93 | ·
COCCCNC(=O)c1c(N)n(/N=C/c2cccnc2)c2nc3ccccc3nc12 | 5 | -12 | 14 | -0.017 | 82 | 81 | ?
O=C(N/N=C/c1cccc(O)c1)c1ccccc1O | -5 | · | · | · | · | · | ·
CCOC(=O)CSc1nc2c(sc(=S)n2-c2ccccc2OC)c(=O)n1Cc1ccco1 | 5 | -24 | 3 | · | 89 | 82 | 0.049*
OC(CNCCCCNCC(O)C(F)(F)F)C(F)(F)F (centres undefined) | 1 | -5 | -5 | 2.7* | · | · | 0.08
COCc1cc(C)nc(SCC(=O)Oc2ccccc2)c1C#N | 3 | · | 9 | -0.17 | · | · | ·
[O-]/[N+](=C\c1ccncc1)c1ccccc1 | -5 | · | -3 | · | 108 | 100 | 0.083
c1ccc(CC2CCN(C3=Nc4cccc5cccc3c45)CC2)cc1 | -2 | -83 | 100* | -4.4* | 21 | 17 | 0.062*
O=S(=O)(NCc1ccco1)c1cccc2cccnc12 | 4 | 34 | -2 | 1.3* | 80 | 87 | 0.079
O=C1CNC(=O)/C1=C\N1CCN(C(c2ccccc2)c2ccccc2)CC1 | 5 | · | 5 | · | 103 | 114 | ·
CCOc1ccc(C(=O)NC(=S)Nc2cccc(S(=O)(=O)NC3=NCCC3)c2)cc1 | -4 | · | 0 | 5.7* | · | · | 0.096
O=C(COC(=O)c1ccc(Cl)nc1)c1ccc2c(c1)OCCO2 | 0 | · | -4 | -2.2* | · | · | 0.072
COc1ccc(/C=N/N=C/c2ccc(OC)c(OC)c2)cc1OC | 2 | · | -5 | · | 102 | 100 | ·
CC1(C)CN(c2cccc(Br)c2)C1=O | 3 | 47 | 3 | 2.1* | · | · | 0.073
OC(CNC1CCCCC1)COCCOc1ccc(Br)cc1 (centres undefined) | -3 | -40 | 95* | -4.1* | 76 | 72 | 0.059*
Cc1cc(/C=N/n2cnnc2)c(C)n1-c1ccc(Cl)cc1 | -10 | -128 | 28 | · | 89 | 87 | ·
O=C(CSc1ncc(-c2ccccc2)n1C1CCCC1)N1CCc2ccccc21 | 5 | -10 | 50* | -2.7* | 47 | 38 | ?
COC(=O)c1ccccc1-c1ccc(/C=N/Nc2nc(N3CCCC3)nc(N3CCCC3)n2)o1 | 4 | · | · | · | · | · | ?
Cc1cc(/C=N/NC(=O)c2cccs2)c(C)n1-c1ccccc1 | 4 | 2 | 22 | 3.8* | 65 | 60 | 0.081
CCOC(=O)C1=C(Cc2ccc(F)cc2)C(=O)c2ccccc2C1=O | 2 | -22 | 48 | -3.3* | 69 | 65 | 0.061*
COc1ccc(C2OC(=O)Cc3cc(OC)c(OC)cc32)cc1 (centres undefined) | 5 | 17 | 6 | -2.5* | · | · | 0.086
Nc1nc(N2CCOCC2)cc(=O)[nH]1 | 4 | 57 | -5 | · | 95 | 89 | ·
CCN(c1ccccc1)c1ncnc2c1cnn2-c1ccccc1 | 2 | · | -2 | · | 76 | 79 | 0.055*
N#C/C(=C\c1ccc(Cl)c([N+](=O)[O-])c1)c1ccccn1 | 3 | 24 | 28 | -6.9* | · | · | 0.053*

Screening results: PubChem BioAssay, several laboratories
